Source: ChEMBL document CHEMBL4513149, “CO-ADD screening of MMV (CH) - MMV compounds” (2021)
Measured potencies and affinities stand elsewhere.

What follows are compounds tested on Staphylococcus aureus. Conditions: Concentration 20 uM; ASSAY_TEST Inhibition of Bacterial Growth; detection method Absorption (OD600); MEDIA CAMHB; plate type 384well; NBS; CORNING #3640; time 18 hr.

Row | SMILES | Inhibition [%]
1 | COc1ccc(-c2cnc3ccc(NCc4ccc(S(N)(=O)=O)cc4)nn23)cn1 | 19.01
2 | COc1cccc2c(C)nc(N=C(N)N)nc12.O=C(O)C(F)(F)F.O=C(O)C(F)(F)F | 15.44
3 | Cc1ccc2[nH]c3c(NCCN(C)C)ncnc3c2c1 | 20.13
4 | CCOc1ccc(-c2nc(CNCCc3ccc(F)cc3)cs2)cc1 | 30.74
5 | OCCc1ccc(Nc2nccc(-c3nnc4ccccn34)n2)cc1 | 21.71
6 | COc1ccccc1CNC(=O)c1cc(C2CC2)nc2c1cnn2C(C)C | 13.79
7 | Cc1cc(Cl)c(S(=O)(=O)N2CCCC2)cc1OCC(=O)NC1CCCCC1 | 7.56
8 | CC1=Nc2ccc(Cl)cc2C(O)(c2ccc(C)cc2)N1CCN1CCCCC1 (stereo unspecified) | 19.52
9 | Cc1cc(C(=O)Nc2cnn(Cc3ccc(Cl)cc3Cl)c2)no1 | 4.82
10 | O=C(NC1CC1)c1ccc(CSCc2ccccc2Cl)o1 | 11.19
11 | COc1ccccc1C(C)NCC(=O)Nc1cc(C(F)(F)F)ccc1Cl (stereo unspecified) | 10.99
12 | COc1cc(Br)cc2cc(C(=O)Nc3cccc(C(F)(F)F)c3)c(=O)oc12 | 7.48
13 | CC1CCCN(C(=O)C(C)Nc2cc(Cl)ccc2N2CCOCC2)C1 (stereo unspecified) | 20.88
14 | CN1CCN(S(=O)(=O)c2ccc(-c3ccc4c(Nc5ccc6nn[nH]c6c5)ccnc4c3)cc2)CC1 | 10.46
15 | NCCC(O)C(=O)N[C@@H]1C[C@H](N)[C@@H](OC2O[C@H](CN)[C@@H](O)[C@H](O)[C@H]2O)[C@H](O)C1OC1O[C@H](CO)[C@@H](O)[C@H](N)[C@H]1O.O=S(=O)(O)O.O=S(=O)(O)O (stereo partly specified) | 14.32
16 | O=C(NCCc1ccccc1)c1cc(-c2cccnc2)cnc1NCC1CC1 | 6.31
17 | COc1cccc(OCC(=O)c2ccc(Br)cc2)c1 | -13.25
18 | O=C(CCC1CCCCC1)Nc1cccc(-c2nnc(-c3ccco3)o2)c1 | 8.68
19 | CN1CCN(S(=O)(=O)c2ccc(-c3ccc4c(Nc5ncc(Cl)cn5)ccnc4c3)cc2)CC1 | 23.03
20 | COc1cc(CN2CCC3(C=Cc4ccccc43)CC2)cc2c1OCO2 | -1.3

What follows are compounds tested on Escherichia coli. Conditions: Concentration 20 uM; ASSAY_TEST Inhibition of Bacterial Growth; detection method Absorption (OD600); MEDIA CAMHB; plate type 384well; NBS; CORNING #3640; time 18 hr.

Row | SMILES | Inhibition [%]
21 | CC(C)C(C(=O)Nc1ccc(S(=O)(=O)N(C)C)cc1)c1ccc(Cl)cc1 (stereo unspecified) | 11.91
22 | CCOc1ccccc1C(=O)Nc1cccc(-c2nc3ncccn3c2C)c1 | 10.22
23 | O=C(c1cc2ccccc2o1)N1CCN(Cc2ccc3c(c2)OCO3)CC1 | 11.22
24 | CCCn1nnc(NC(=O)COc2ccc(C3CCCCC3)cc2)n1 | -2.31
25 | Cc1nc2ccccn2c1C(=O)NCc1ccc(Cl)cc1 | 5.6
26 | Nc1ncc(-c2cn[nH]c2)cc1-c1nc2cc(Cl)cnc2[nH]1 | 5.12
27 | CNC(=O)C1Cc2ccccc2N1C(=O)Cc1ccc(F)cc1 (stereo unspecified) | 5.31
28 | CC(C)(C)C(=O)N(CCCCCCN1C[C@H](O)[C@@H](O)[C@H](O)[C@H]1CO)C1CCCCCC1 | 4.68
29 | CCc1ccccc1-n1c(C)cn2c3c(=O)n(C(C(=O)OC)C(C)C)c(=O)n(C)c3nc12 (stereo unspecified) | 7.91
30 | CC(C)C(Oc1cccc2ccccc12)C(=O)O (stereo unspecified) | -2.25
31 | COc1cc(C(F)(F)F)nc2ccc(C)c(N)c12 | 5.11
32 | COc1cccc(NC(=O)c2c(NC(=O)c3cccnc3)sc3c2CCC3)c1 | 4.69
33 | COC(=O)c1ccc(F)cc1NS(=O)(=O)c1cccc(-c2cnn(Cc3ccccc3)c2)c1 | 13.23
34 | CC(C)(C)n1nc(-c2ccccc2)c2c(N)ncnc21 | -3.37
35 | O=C1N(Cc2cc3ccccc3s2)CC2CN(Cc3ccccc3)CCN12 (stereo unspecified) | -5.97
36 | COc1cncc(-c2cncc(N3CCN(c4ccncc4)CC3)n2)c1 | 13.61
37 | COc1ccc(-c2cnc3ccc(NCc4ccc(S(N)(=O)=O)cc4)nn23)cn1 | 10.16
38 | COc1cccc2c(C)nc(N=C(N)N)nc12.O=C(O)C(F)(F)F.O=C(O)C(F)(F)F | 7.95

Row | SMILES | Inhibition [%]
39 | Cc1ccc2[nH]c3c(NCCN(C)C)ncnc3c2c1 | 7.48
40 | CCOc1ccc(-c2nc(CNCCc3ccc(F)cc3)cs2)cc1 | 7.75
41 | OCCc1ccc(Nc2nccc(-c3nnc4ccccn34)n2)cc1 | 6.52
42 | COc1ccccc1CNC(=O)c1cc(C2CC2)nc2c1cnn2C(C)C | -2.58
43 | Cc1cc(Cl)c(S(=O)(=O)N2CCCC2)cc1OCC(=O)NC1CCCCC1 | 0.73
44 | CC1=Nc2ccc(Cl)cc2C(O)(c2ccc(C)cc2)N1CCN1CCCCC1 (stereo unspecified) | 11.5
45 | Cc1cc(C(=O)Nc2cnn(Cc3ccc(Cl)cc3Cl)c2)no1 | 8.52
46 | O=C(NC1CC1)c1ccc(CSCc2ccccc2Cl)o1 | -1.44
47 | COc1ccccc1C(C)NCC(=O)Nc1cc(C(F)(F)F)ccc1Cl (stereo unspecified) | 8.42
48 | COc1cc(Br)cc2cc(C(=O)Nc3cccc(C(F)(F)F)c3)c(=O)oc12 | 1.89
49 | CC1CCCN(C(=O)C(C)Nc2cc(Cl)ccc2N2CCOCC2)C1 (stereo unspecified) | 9.44
50 | CN1CCN(S(=O)(=O)c2ccc(-c3ccc4c(Nc5ccc6nn[nH]c6c5)ccnc4c3)cc2)CC1 | -0.24
51 | NCCC(O)C(=O)N[C@@H]1C[C@H](N)[C@@H](OC2O[C@H](CN)[C@@H](O)[C@H](O)[C@H]2O)[C@H](O)C1OC1O[C@H](CO)[C@@H](O)[C@H](N)[C@H]1O.O=S(=O)(O)O.O=S(=O)(O)O (stereo partly specified) | 11.24
52 | O=C(NCCc1ccccc1)c1cc(-c2cccnc2)cnc1NCC1CC1 | 1.84
53 | COc1cccc(OCC(=O)c2ccc(Br)cc2)c1 | -7.45
54 | O=C(CCC1CCCCC1)Nc1cccc(-c2nnc(-c3ccco3)o2)c1 | 8.91
55 | CN1CCN(S(=O)(=O)c2ccc(-c3ccc4c(Nc5ncc(Cl)cn5)ccnc4c3)cc2)CC1 | 2.97
56 | COc1cc(CN2CCC3(C=Cc4ccccc43)CC2)cc2c1OCO2 | -2.88
